From PubChem BioAssay AID1745856 (National Center for Advancing Translational Sciences (NCATS), 2022)
Among all 120,000 compounds or so, about 270 (0.23%) were called active. Inconclusive results (about 5%) are left out. Only a selection was taken, and actives are over-represented in it overall. Values without a mark were called inactive. Calls follow the shape of the full dose curve.

test: Primary qHTS Assay for Foot and Mouth Disease Virus Antivirals against NCGC Sytravon and CBC Compound Libraries: Firefly Luciferase Signal; details: FMDV antiviral cell assay; series mostly up to 57.5 µM; activity change, negative = inhibition: at the top concentration; also: nearly all actives have a fitted effect of over 60% in size
% is scaled to controls: 0 for no effect and ±100 for the full control effect; potency is read from the fitted curve at half-maximal effect.

Structure (SMILES)	activity change, negative = inhibition	Potency
CCC(CC)NC(=O)COC(=O)c1ccc(C)c(C)c1	-0.24%	–
Cc1ccc(Cn2c(Br)nc3c2c(=O)n(C)c(=O)n3C)cc1	9.46%	–
COc1c(C)cccc1C(=O)Nc1cccc2ncccc12	9.76%	–
C=CCn1c(-n2nc(C)cc2C)nc2c1c(=O)n(CCOCC)c(=O)n2C	8.16%	–
CC(Cn1cccn1)NC(=O)c1cc(Cl)c2c(c1)OCO2 (stereo not drawn)	0%	–
Cn1nc(C(=O)NCCc2ccc(F)cc2)c2ccccc2c1=O	115%	–
COc1cc(OC)cc(C(NC(=O)NOCc2ccccc2)c2nccn2C)c1 (stereo not drawn)	21.3%	–
Cc1cnc2c(S(=O)(=O)N3CCN(C(C)CC#N)CC3)cccc2c1 (stereo not drawn)	8.29%	–
CC1CCC(=NNC(=S)NC2CCCCC2)CC1 (stereo not drawn)	37.9%	–
CCN(CC)C(=O)c1sc2nc(C(C)(C)C)nc(C)c2c1C	5.06%	–
Cc1cc(C)c2c(c1)/C(=N/Nc1nc3ccccc3[nH]1)CCC2	–	4.47 µM (active)
Cc1cc(=O)oc2c(C)c(OCC(=O)NCCc3ccc(S(N)(=O)=O)cc3)ccc12	-12%	–
CC(C)Oc1ccc(C2CC(=O)NC3=C2C(=O)CC(C)(C)C3)cc1 (stereo not drawn)	24.8%	–
COc1ccc(Cl)cc1NC(=O)COC(=O)c1nn(C)c(=O)c2ccccc12	4.36%	–
COCCn1c(-n2nc(C)cc2C)nc2c1c(=O)n(Cc1ccccc1F)c(=O)n2C	-7.87%	–
CC(C)c1cccc(NC(=O)Cc2c[nH]c3ccccc23)c1	18.7%	–
CCOc1cc(-c2nnc(SCC(=O)NC3CCCC3)nc2-c2ccc(OC)c(OCC)c2)ccc1OC	38.3%	–
Nc1nccnc1C(=O)Nc1cccc(NC(=O)c2ccncc2)c1	8.94%	–
Cc1ccsc1CNC(=O)CCc1ccc(F)c(F)c1	58.8%	–
COc1ccc(/C(=N/OC(=O)c2cccc(F)c2)c2nccc3cc(OC)c(OC)cc23)cc1OC	13.5%	–
NC(=O)Cn1nc(-c2cccc([N+](=O)[O-])c2)c2ccccc2c1=O	-7.8%	–
CCCCC(CC)CNc1ncnc2sccc12 (stereo not drawn)	–	8.91 µM (active)
COCCCNC(=O)Cc1c(C)c2ccc(OC(C)=O)c(OC(C)=O)c2oc1=O	36%	–

Structure (SMILES)	activity change, negative = inhibition	Potency
Cc1cc(O)c2c(C)c(CC(=O)Nc3nc4ccccc4[nH]3)c(=O)oc2c1	1.93%	–
O=C(NCc1coc(-c2cccs2)n1)c1ccc(C(F)(F)F)cc1	39.9%	–
COc1ccc(-c2cc(C(=O)NC3CC(C)(C)NC(C)(C)C3)c3ccccc3n2)cc1OC	-27.7%	–
CCC1CCCCN1S(=O)(=O)c1ccc(NC(=O)c2cc(-c3ccc(OC)cc3)on2)cc1 (stereo not drawn)	18.9%	–
Cc1cc(=O)n2c3ccccc3n(CC(O)CNc3ccc(Cl)cc3)c2c1C#N (stereo not drawn)	-3.73%	–
Cc1ccc(-c2cc(C(=O)N3CCCCCC3)c3ccccc3n2)o1	31.5%	–
FC(F)(F)c1cnc(Sc2nnc(C3CC3)n2-c2ccccc2)c(Cl)c1	-10.1%	–
CCOc1cc(/C=C2\NC(=O)NC2=O)cc(Br)c1OCc1cccc2ccccc12	6.16%	–
COc1cc(NC(=O)Cn2c3c(c(=O)n2-c2ccccc2)Cc2cc(Cl)ccc2O3)cc(OC)c1	81.6%	–
O=C(/C=C/c1ccc(Cl)cc1)OC1CCCCC1=O (stereo not drawn)	131%	–
Cc1oc(C)c(C(=O)Nc2ccccc2O)c1C	0%	–
COc1ccc(-c2noc(-c3cccc(OCC(=O)N4CCCC4)c3)n2)cc1	161%	–
Clc1ccc(CNc2n[nH]c(-c3ccco3)n2)c(Cl)c1	2.56%	–
Cc1nc(-c2ccc(F)cc2)sc1C(=O)N[C@H](C(=O)O)C(C)C	23.3%	–
Cc1cccc(N(C)C(=O)Cn2nc(Cc3cccnc3)c3ccccc3c2=O)c1	-0.531%	–
COc1ccc(-c2csc(Nc3cccc(C)n3)n2)cc1OC	198%	–
COc1ccc(C2CC(=O)Nc3c2c(=O)nc2c(C)cccn32)cc1OC (stereo not drawn)	-5.25%	–
CCOc1ccc2c(c1)cc(C(=O)Nc1cc(OC)ccc1OC)n2C	6.52%	–
COc1cccc(NC(=O)CCCc2nc(C(C)C)no2)c1	9.4%	–
Cc1cnc(NC(=O)c2nc(C)n(-c3ccc(F)cc3)n2)s1	180%	–
Cn1nc(CC(=O)Nc2cccc(Cl)c2)c2ccccc2c1=O	–	8.91 µM (active)
COc1ccc2c(C)c(CC(=O)N3CCN(c4ccccn4)CC3)c(=O)oc2c1OC	-12.5%	–
Cc1ccc(NC(=O)c2nc(S(=O)(=O)Cc3cccc(C)c3)ncc2Cl)cc1	–	22.4 µM (active)

Structure (SMILES)	activity change, negative = inhibition	Potency
COc1ccc(Nc2cc(C(=O)NCCCN(C)c3ccccc3)c3ccccc3n2)c(OC)c1	-7.92%	–
O=C1CC(c2cccc(Br)c2)c2c(n3c(nc4ccccc43)[nH]c2=O)N1 (stereo not drawn)	-10.9%	–
CC1CCn2c(nc3cc(C(=O)N4CCN(c5ccccc5)CC4)ccc32)C1 (stereo not drawn)	102%	–
Cc1ccc2c(Cl)cc(Cl)c(OCC(=O)N3CCCCCC3)c2n1	-7.4%	–
COc1ccc(NC(=O)COC(=O)c2nn(C)c(=O)c3ccccc23)cc1Cl	8.49%	–
O=C(NC12CC3CC(CC(C3)C1)C2)C1CCCO1 (stereo not drawn)	0.929%	–
CC(NC(=O)Cn1nnn(-c2ccccc2)c1=O)c1ccccc1 (stereo not drawn)	-1.05%	–
C=C(C)C#CC(Cc1ccccc1)NCC1CC1 (stereo not drawn)	4.99%	–
Cc1ccc2nc(-c3ccccn3)cc(C(=O)O)c2c1	21.3%	–
CC(C)C(=O)NC(Nc1cccc(Cl)c1Cl)C(Cl)(Cl)Cl (stereo not drawn)	3.54%	–
Cc1cccc(-c2nc3cc(NC(=O)CC(C)C)ccc3o2)c1	120%	–
COc1ccc(-c2nc(CSCC(=O)NC3CCCCCC3)c(C)o2)cc1OC	–	14.1 µM (active)
CCCn1nc(C(=O)Nc2ncc(Cc3ccc(F)cc3)s2)ccc1=O	–	31.6 µM (active)
Cc1ccccc1NC(=O)Cn1cc(C(=O)c2cccs2)c2ccccc21	7.93%	–
N#C/C(=C/c1ccco1)c1nc2ccccc2[nH]1	181%	–
COC(=O)c1c(C)[nH]c(C(=O)N2CCCCCC2c2ccc(OC)cc2)c1C (stereo not drawn)	27.9%	–
Cc1cc(C)c2c(c1)C(=O)CCC2	14.9%	–
CCOCCn1c(NCCCOC)nc2c1c(=O)[nH]c(=O)n2C	82.8%	–
CC(=O)N1CCN(C(=O)CCC(=O)N2CCC(c3noc4cc(F)ccc34)CC2)CC1	5.39%	–
CCOC(=O)C1(C(C)=O)CC(C(=O)c2ccccc2)C(c2ccccc2)C(C(=O)c2ccccc2)C1 (stereo not drawn)	1.77%	–
COc1nc2ccccc2nc1N1CCC(C(=O)NCc2ccccc2)CC1	-6.82%	–
O=S(=O)(NCC12CC3CC(CC(C3)C1)C2)c1cccs1	0.0354%	–
